In all, about 360,000 compounds went through this assay and about 2,400 (0.67%) were called active.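 The calls were made as follows: active = compounds whose normalised, plate-corrected inhibition of enzyme fluorescence in the single-dose primary screen is 50% or more; inactive = the rest.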 The list comes from a sample in which actives are over-represented; it also holds similar structures and randomly drawn compounds.
What follows are molecules tested against Fatty acid synthase (Homo sapiens) (UniProt P49327) (assay: FAS thioesterase domain inhibitors, primary screen, biochemical, fluorescence intensity, uHTS (AID 602261;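 also: 0% = DMSO with enzyme and 100% = substrate without enzyme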)). Conditions: recombinant FAS-TE, OMFH fluorogenic substrate, fluorescence endpoint; at 15 µM; active compounds read high.
Sequence of Fatty acid synthase (Homo sapiens) (P49327 whole entry, looked up, the tested form may be a part): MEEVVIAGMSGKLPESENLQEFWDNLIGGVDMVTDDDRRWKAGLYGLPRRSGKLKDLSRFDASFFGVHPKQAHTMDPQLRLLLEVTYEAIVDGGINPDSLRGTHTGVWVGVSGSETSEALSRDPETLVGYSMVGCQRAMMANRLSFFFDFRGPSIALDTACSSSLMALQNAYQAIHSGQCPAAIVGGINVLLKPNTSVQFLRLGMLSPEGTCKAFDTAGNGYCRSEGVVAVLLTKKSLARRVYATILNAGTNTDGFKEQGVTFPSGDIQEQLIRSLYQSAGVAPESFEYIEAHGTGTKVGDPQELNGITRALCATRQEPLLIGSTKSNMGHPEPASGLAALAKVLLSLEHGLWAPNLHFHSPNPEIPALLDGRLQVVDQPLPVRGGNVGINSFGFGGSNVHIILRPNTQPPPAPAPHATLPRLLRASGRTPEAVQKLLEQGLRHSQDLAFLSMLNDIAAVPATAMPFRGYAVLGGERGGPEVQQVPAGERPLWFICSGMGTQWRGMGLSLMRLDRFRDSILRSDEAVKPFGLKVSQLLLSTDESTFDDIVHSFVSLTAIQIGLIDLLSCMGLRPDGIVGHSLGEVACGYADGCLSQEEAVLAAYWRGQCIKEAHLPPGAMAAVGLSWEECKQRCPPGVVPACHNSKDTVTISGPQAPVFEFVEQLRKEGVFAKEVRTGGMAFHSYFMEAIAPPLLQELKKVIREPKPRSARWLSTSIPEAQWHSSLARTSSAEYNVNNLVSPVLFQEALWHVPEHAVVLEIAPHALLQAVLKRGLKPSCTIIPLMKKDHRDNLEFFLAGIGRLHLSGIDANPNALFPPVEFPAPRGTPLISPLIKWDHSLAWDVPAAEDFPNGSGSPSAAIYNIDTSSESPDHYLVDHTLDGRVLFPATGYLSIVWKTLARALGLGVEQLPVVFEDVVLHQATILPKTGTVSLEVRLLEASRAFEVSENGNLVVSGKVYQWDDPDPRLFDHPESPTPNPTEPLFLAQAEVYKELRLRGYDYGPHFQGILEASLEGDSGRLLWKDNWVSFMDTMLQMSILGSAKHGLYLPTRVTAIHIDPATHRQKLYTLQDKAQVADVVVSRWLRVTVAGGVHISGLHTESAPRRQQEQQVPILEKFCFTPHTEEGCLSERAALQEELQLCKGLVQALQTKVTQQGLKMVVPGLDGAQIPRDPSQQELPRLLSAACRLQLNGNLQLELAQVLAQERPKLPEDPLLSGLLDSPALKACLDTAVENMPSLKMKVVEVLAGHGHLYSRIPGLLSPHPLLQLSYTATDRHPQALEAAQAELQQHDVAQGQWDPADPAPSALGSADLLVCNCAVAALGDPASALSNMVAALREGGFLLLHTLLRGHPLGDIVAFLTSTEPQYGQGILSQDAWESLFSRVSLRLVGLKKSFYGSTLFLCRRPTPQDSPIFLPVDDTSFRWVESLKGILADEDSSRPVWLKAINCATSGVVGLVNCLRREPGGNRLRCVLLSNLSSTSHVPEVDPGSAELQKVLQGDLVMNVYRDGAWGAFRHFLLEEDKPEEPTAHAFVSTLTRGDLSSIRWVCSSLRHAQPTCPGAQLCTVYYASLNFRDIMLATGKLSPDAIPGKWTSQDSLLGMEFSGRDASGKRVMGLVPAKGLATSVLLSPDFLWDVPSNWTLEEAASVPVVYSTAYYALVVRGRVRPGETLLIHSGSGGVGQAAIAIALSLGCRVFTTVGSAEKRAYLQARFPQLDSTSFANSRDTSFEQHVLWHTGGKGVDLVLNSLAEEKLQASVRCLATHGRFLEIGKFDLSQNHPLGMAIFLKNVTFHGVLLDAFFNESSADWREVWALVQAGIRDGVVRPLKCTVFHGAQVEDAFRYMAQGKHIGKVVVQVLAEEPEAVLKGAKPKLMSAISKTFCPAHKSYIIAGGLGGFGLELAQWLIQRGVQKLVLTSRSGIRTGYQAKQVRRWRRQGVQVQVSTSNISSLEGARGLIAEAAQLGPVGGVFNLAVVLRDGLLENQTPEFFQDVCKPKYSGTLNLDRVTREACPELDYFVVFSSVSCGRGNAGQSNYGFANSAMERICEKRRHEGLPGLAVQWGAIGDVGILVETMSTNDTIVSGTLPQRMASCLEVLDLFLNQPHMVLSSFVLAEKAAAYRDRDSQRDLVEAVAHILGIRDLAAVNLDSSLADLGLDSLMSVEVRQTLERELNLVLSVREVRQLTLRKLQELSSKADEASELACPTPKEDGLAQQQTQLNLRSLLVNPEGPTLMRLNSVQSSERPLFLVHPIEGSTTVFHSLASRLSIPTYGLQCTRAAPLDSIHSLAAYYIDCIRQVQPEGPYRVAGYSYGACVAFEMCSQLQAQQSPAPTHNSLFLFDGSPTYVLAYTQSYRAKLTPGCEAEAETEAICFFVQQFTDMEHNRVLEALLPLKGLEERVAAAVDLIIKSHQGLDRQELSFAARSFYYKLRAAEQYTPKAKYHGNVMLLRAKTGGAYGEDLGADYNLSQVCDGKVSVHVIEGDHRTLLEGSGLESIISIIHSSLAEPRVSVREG

inhibition, inactive:
CC(C)c1ccc(-c2noc(C3CCCN(S(C)(=O)=O)C3)n2)cc1 (configuration not stated) 16.9%
O=S(=O)(Nc1cccc(Oc2ccc(Cl)cc2)n1)c1ccc(F)cc1 8.1%
Cc1nc2c(OCc3cccc(Cl)c3)cccn2c1N(C)CC1CC1 17.1%
Cc1ccc(S(=O)(=O)N2C[C@]3(O)C[C@@H]4C(=O)N(c5ccccc5)C(=O)[C@@H]4C[C@]3(OC(=O)NC3CC3)C2)cc1 5.3%
COc1cc(C(O)c2nc(-c3cnn(C)c3)cs2)ccc1F (configuration not stated) -5.1%
CCOC(=O)CSc1nc(C)c(Oc2ccc(Cl)cc2Cl)c(=O)[nH]1 -5.3%
COc1ccc(C2Nc3ccccc3C(=O)N2Cc2ccccc2)cc1Cn1nnc2ccccc21 (configuration not stated) 35.8%
Cc1ccc(NC2(C#N)C(=O)Nc3ccccc32)cc1 (configuration not stated) -3.6%
COc1ccc2nc(N3CCN(C(=O)c4ccc([N+](=O)[O-])o4)CC3)sc2c1 10.7%
CN(C)CCNc1ccc(-c2n[nH]c(=O)c3ccccc23)cc1[N+](=O)[O-] -2.9%
O=C1[C@H]2[C@@H](c3ccc(C(F)(F)F)cc3)N[C@]3(CCCN(Cc4ccc(Br)cc4)C3=O)[C@H]2C(=O)N1Cc1ccccc1 41.2%
Cc1ccc(C)c(S(=O)(=O)Nc2cccc(-n3cnnn3)c2)c1 4.5%
O=C(CCl)N(Cc1cccc([N+](=O)[O-])c1)c1cccc(Cl)c1 15.2%
COC(=O)CCC(=O)N1CCCC(CO)(Cc2ccccc2)C1 (configuration not stated) -5.2%
Cc1nn(Cc2ccc(F)cc2)c(C)c1NC(=O)c1noc2c1CCc1ccccc1-2 17.6%
O=C(Nc1cccc(S(=O)(=O)N2CCOCC2)c1)C12CC3CC(CC(C3)C1)C2 9.3%
COCCn1c(SCC(=O)Nc2cc(Cl)ccc2OC)nc2c(c1=O)SC(C)C2 (configuration not stated) 20.2%
O=C1N(c2ccc(Cl)cc2)C(c2ccc(Cl)cc2)N2CCCN12 (configuration not stated) 21.3%
CN(C)c1ccc(S(=O)(=O)NCC(=O)NCC2CCCCC2)cc1[N+](=O)[O-] 5.2%
CC[C@]12c3[nH]c4ccc(Cl)cc4c3CCN1C(=O)[C@@H](CC(=O)NCCN1CCOCC1)C[C@@H]2C(=O)N1CCN(C(=O)C2CC2)CC1 -7.3%
O=C(Nc1cccc(C(F)(F)F)c1)c1ccc(N2CCNCC2)c([N+](=O)[O-])c1 -5%
CCOC(=O)Cn1nnnc1C -1.8%
COc1ccc(-c2csc3ncnc(Oc4ccc5c(C)cc(=O)oc5c4)c23)cc1 -2.5%
Cc1ccc(S(=O)(=O)/N=C(/Nc2ccc3[nH]c(=O)[nH]c3c2)c2ccccc2)cc1 -11.9%
O=C(Cc1ccc(S(=O)(=O)N2CCOCC2)s1)NCCOc1ccccc1F -0.5%
Cc1cc(C(F)F)nn1CC(=O)NC1CCCCCC1 -5.3%
O=C(Cc1ccccc1)NNS(=O)(=O)c1ccc([N+](=O)[O-])cc1 11.1%
CSCCC(NC(=O)COc1ccccc1)C(=O)OCCOc1ccc(Br)cc1 (configuration not stated) 21.8%
Cc1nc2ccccc2nc(=O)c1NNc1ccc([N+](=O)[O-])cc1 -7.2%
CCOC(=O)c1cc(-c2ccc(F)cc2)n(CC(=O)NCc2ccccn2)c1C -7.6%
Cc1ccc(S(=O)(=O)N2CCN(C(=O)c3ccccc3-c3nc4ccccc4s3)CC2)c(C)c1 15.3%
CC(C)[C@@H]1COC(c2cccc(C3=N[C@H](C(C)C)CO3)c2)=N1 1.1%
COCCNC(=O)CSc1nc2c(n1-c1ccccc1)CCCC2 -7.1%
COc1ccc([N+](=O)[O-])cc1NCC(=O)c1ccc(C)cc1 11.8%
CCOC(=O)C1=CN(Cc2ccc(Br)cc2)S(=O)(=O)NC1C (configuration not stated) 9.4%
Cc1cccc(CN2CCN(Cc3cnn(-c4ccccc4F)c3)CC2CCO)n1 (configuration not stated) -8%
O=C(COc1ccccc1F)NNC(=O)c1ccc(N2CCCCC2)c([N+](=O)[O-])c1 4.2%
O=C(NCc1ccco1)c1ccc([N+](=O)[O-])cc1Cl 5.6%
COc1ccccc1CNS(=O)(=O)CC12CCC(CC1=O)C2(C)C (configuration not stated) 2.9%
CC(C)CN(C(=O)CSc1ncnc2sccc12)C1CCS(=O)(=O)C1 (configuration not stated) -7.9%
CCOC(=O)c1ccc(COC(=O)CCc2nc(-c3ccccc3)c(-c3ccccc3)o2)cc1 26.3%
Cc1ccc(S(=O)(=O)/N=C(/Nc2ccccn2)c2ccc(Cl)cc2)cc1 2.1%
CCN(c1ccccc1)S(=O)(=O)c1ccc(C(=O)Nc2ccccc2OC)cc1 19.5%
COc1ccc(C(=O)NN2C(=O)C3C(c4ccccc4)C=CC(c4ccccc4)C3C2=O)cc1 (configuration not stated) 33.6%
Cc1ccc(-c2noc(CSc3nnc(-c4cccs4)n3C)n2)cc1 -14.2%
COc1cc(/C=C/c2ccc(/C=C/c3cc(OC)c(OC)c(OC)c3)cc2)cc(OC)c1OC 8.2%
O=[N+]([O-])c1ccc(NS(=O)(=O)c2ccccc2)c(Cl)c1 -7%
CCOC(=O)C1=CC[C@@H](c2ccccc2)N(S(=O)(=O)c2ccc(C)cc2)[C@H]1c1ccc(CC)cc1 31.8%
O=S(=O)(c1cnccc1N1CCN(/N=C/c2ccc(Br)cc2)CC1)N1CCCCC1 31.4%
COc1ccc(CNC(=O)C(=O)NCC2OCCN2C(=O)c2ccc(OC)cc2)cc1 (configuration not stated) -1.4%
Cc1ccc(C(=O)N/C(=C/c2cccs2)C(=O)N2CCCCC2)cc1 -8.4%
Cc1ccnc(NC(=O)c2ccc(Cl)c([N+](=O)[O-])c2)c1 23.1%
COc1cc(OC)cc(C(=O)NC2CCN(C(=O)N3c4ccccc4Sc4ccccc43)CC2)c1 38.7%
Cc1ccc2c(c1)C(O)(CC(=O)c1cccc(-n3cccc3)c1)C(=O)N2 (configuration not stated) 2.6%
O=C(NCc1ccco1)/C(=C/c1ccco1)NC(=O)c1ccccc1 -4.1%
Cc1ccc(S(=O)(=O)n2cnc3ccccc32)c(C)c1 -4.2%
O=C(N=C1SC2CS(=O)(=O)CC2N1c1ccccc1)c1ccccc1 (configuration not stated) 8.4%
CC12C(=O)N(c3ccccc3)C(=O)C1C(c1ccccc1)N1CCCN12 (configuration not stated) -2.7%
COCCN1C2=C(COC(C)(C)C2)C(=S)NC1c1ccccc1 (configuration not stated) -8.2%
Cc1ccc(C)c(NC(=O)COC(=O)CSc2ccccc2)c1 -9.4%
CCCCNC(=O)CCn1c(=O)c2ccccc2n(Cc2cc(C)ccc2C)c1=O -13.3%
Cc1noc(C)c1NC(=O)Nc1cccc2c1O[C@H](CN(C)S(=O)(=O)c1c(C)noc1C)[C@@H](C)CN([C@H](C)CO)C2=O 3.4%
O=c1c2ccccc2cnn1Cc1n[nH]c(=S)n1-c1ccccc1F -4.3%
CCc1ccccc1OCC(=O)Nc1nnc(C2CC2)s1 -9.2%
COc1ccccc1C1CCN(C(=S)Nc2ccc(Br)cc2)CC1 31%
COc1cccc(N2C(=O)CN(Cc3ccccc3)C2=S)c1 -0.9%

inhibition, active:
O=C1[C@H]2[C@@H](c3ccc(F)cc3)N3C(=O)N(c4ccc(C(F)(F)F)cc4)C(=O)[C@@]3(Cc3ccccc3)[C@H]2C(=O)N1C1CCCCC1 91.3%
COCCn1c(CN2CCC(Cc3ccccc3)CC2)nc2c1c(=O)n(C)c(=O)n2C 53.4%
CNC(=O)/C(=C\C=C\c1ccccc1)NC(=O)c1ccc([N+](=O)[O-])cc1 88.8%
CC(NC(=O)Nc1cccc([N+](=O)[O-])c1)c1ccc2c(c1)OCO2 (configuration not stated) 83.4%
O=C(/C=C/c1cccc([N+](=O)[O-])c1)NCCSCc1ccco1 55.4%
O=C(NCc1ccco1)/C(=C\c1cccc([N+](=O)[O-])c1)NC(=O)c1ccco1 51.4%
Cc1noc(C)c1NC(=O)Nc1cccc2c1O[C@H](CN(C)C(=O)Nc1ccccc1)[C@@H](C)CN([C@H](C)CO)C2=O 55.4%
CCOc1ccc(Br)cc1S(=O)(=O)Nc1ccc(C(=O)OC(C)C(=O)N(C)c2ccccc2)cc1 (configuration not stated) 53.8%
O=[N+]([O-])c1c(NCCO)cc(Sc2nc3ccccc3s2)c2nonc12 83.1%
Cc1cccc([C@@H]2[C@@H]3C(=O)N(Cc4ccccc4)C(=O)[C@@H]3[C@]3(Cc4ccc(Cl)cc4)C(=O)N(c4cccc(Cl)c4)C(=O)N23)c1 91.3%
Cc1ccc(N2C(=O)C3N=NN(CC(=O)N4N=C(c5cccc6ccccc56)CC4c4ccccc4)C3C2=O)cc1 (configuration not stated) 83.2%
CCOC(=O)c1ccc(NC(=O)c2nc[nH]c2C(=O)N[C@@H](CCCCNC(=O)OC(C)(C)C)C(=O)OC(C)(C)C)cc1 85.2%
O=C(Nc1ccc2ccccc2c1)/C(=C/c1cccc(Br)c1)NC(=O)c1ccco1 52.3%
O=S(=O)(c1ccc(F)cc1)n1ccc(-c2cnc(-c3ccccc3)s2)n1 67.2%
Cc1ccc(C)c(NC(=O)CSc2nc3c(oc4ccccc43)c(=O)n2-c2ccccc2)c1 62.3%
O=C(Nc1cccc(S(=O)(=O)Nc2ccc(Cl)cc2)c1)c1ccc2c(c1)OCCO2 54%
